USP30 inh = blocks human USP30 ubiquitin-rhodamine cleavage; purified USP30, Ub-rhodamine cleavage fluorescence; inhibition, % at 25 µM; hit rate 5.3% among 47,000; Q70CQ3
USP10 block = inhibitors of human USP10 deubiquitinase. Q14694. purified USP10, Ub-rhodamine fluorescence, 60 min. inhibition, % at 20 µM. hit rate 1.1% among 47,000
USP8 inh = human USP8 deubiquitinase inhibition; P40818; purified USP8, Ub-rhodamine cleavage fluorescence, 30 min; inhibition, % at 20 µM; hit rate 4.2% among 47,000
USP28 block = human USP28 deubiquitinase inhibition | Q96RU2 | purified USP28, Ub-rhodamine cleavage fluorescence, 30 min | inhibition, % at 25 µM | hit rate 3% among 47,000
USP17 block = inhibitors of human USP17 deubiquitinase | A8MUK1 | purified USP17, Ub-rhodamine cleavage fluorescence, 3 h | inhibition, % at 50 µM | hit rate 6.5% among 47,000
Target sequence (A8MUK1 whole entry, looked up): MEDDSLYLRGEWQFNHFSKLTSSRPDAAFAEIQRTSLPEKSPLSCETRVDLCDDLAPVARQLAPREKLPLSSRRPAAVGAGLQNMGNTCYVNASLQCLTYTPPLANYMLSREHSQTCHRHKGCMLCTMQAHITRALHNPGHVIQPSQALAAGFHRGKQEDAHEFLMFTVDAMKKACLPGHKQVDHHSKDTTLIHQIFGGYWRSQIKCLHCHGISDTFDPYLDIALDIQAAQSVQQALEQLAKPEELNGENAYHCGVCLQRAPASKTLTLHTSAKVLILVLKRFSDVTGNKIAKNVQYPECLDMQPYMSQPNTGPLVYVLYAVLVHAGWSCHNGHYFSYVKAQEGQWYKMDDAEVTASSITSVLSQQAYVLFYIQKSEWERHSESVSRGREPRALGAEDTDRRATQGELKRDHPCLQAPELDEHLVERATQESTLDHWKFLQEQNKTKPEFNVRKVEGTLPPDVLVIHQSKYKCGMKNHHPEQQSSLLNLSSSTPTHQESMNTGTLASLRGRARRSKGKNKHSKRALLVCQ
A number is an active result; i = inactive. Rows were chosen to be rich in hits. Some 14% of all compounds tested hit in one or more screens of this group. Rule as the data show it: active = inhibition above about 30%; inactive = the rest.

SMILES	USP30 inh	USP10 block	USP8 inh	USP28 block	USP17 block
CC1(C)CC(n2[nH]c(=O)c3c2NC(=O)CSC3c2ccc(OCc3ccccc3)cc2)CCO1 (configuration not stated)	53	i	i	i	i
CC1CC[C@]2(NC1)O[C@H]1C[C@H]3[C@@H]4CC[C@H]5C[C@@H](O[C@@H]6O[C@H](CO)[C@H](O[C@@H]7O[C@H](CO)[C@@H](O)[C@H](O[C@@H]8OC[C@@H](O)[C@H](O)[C@H]8O)[C@H]7O[C@@H]7O[C@H](CO)[C@@H](O)[C@H](O)[C@H]7O)[C@H](O)[C@H]6O)CC[C@]5(C)[C@H]4CC[C@]3(C)[C@H]1[C@@H]2C (some centres not stated)	41	i	i	i	62
O=C(Nc1nccs1)c1cccn(Cc2ccc(Cl)c(Cl)c2)c1=O	i	i	i	i	31
Cn1cc(CN2C[C@H](Oc3cccnc3)[C@H]3OCCC[C@H]32)cn1	i	i	i	i	i
COc1cccc2c1NC(=O)C21CCN(C(=O)Nc2cccc3ccccc23)CC1	i	i	97	i	92
COc1ccc(C2SCC(=O)Nc3c2c(=O)[nH]n3C2CCCC2)cc1 (configuration not stated)	i	i	i	i	i
O=C(Nc1nc2ccc([N+](=O)[O-])cc2s1)c1cccn(Cc2ccc(F)cc2)c1=O	i	i	i	i	i
CC1[C@@H]2[C@@H](COc3cccnc3)C[C@H](CN1S(C)(=O)=O)N2C (some centres not stated)	i	i	i	i	i
Cc1ccc(C2SCC(=O)Nc3c2c(=O)[nH]n3C2CCCCC2)cc1 (configuration not stated)	i	i	88	i	i
CC1Oc2cc3c(-c4c(O)cc(O)c5c(O)c6c(cc45)OC(C)C(C)C6=O)c(O)cc(O)c3c(O)c2C(=O)C1C (configuration not stated)	35	68	59	90	81
COCC(O)C1OC(=O)C(O)CC2C=CC3C4OC2(/C(C)=C\C1C)C3C(O)C(COC)C4OC(=O)c1ccc[nH]1 (configuration not stated)	38	i	i	i	i
CO/C1=C\C(C)=C\[C@@H](C)[C@@H](O)[C@H](C)C/C(C)=C/C=C/[C@H](OC)[C@@H]([C@@H](C)[C@@H](O)[C@H](C)[C@@]2(O)C[C@@H](OC(=O)/C=C/C(=O)NC3=C(O)CCC3=O)[C@H](C)[C@@H](C(C)C)O2)OC1=O	i	i	i	i	40
COc1ccc2c(c1)nc(C(F)(F)F)n2C1CCN(Cc2ccccc2)CC1	i	i	i	i	i
O=C(CN1CC=C(c2ccccc2)CC1)Nc1ccccc1Cl	i	i	i	i	i
O=C(Nc1nc2ccccc2s1)c1cccn(Cc2cccc(Cl)c2)c1=O	i	i	i	i	46
CC(=O)C1=C(O)[C@@H]2[C@H]3c4c[nH]c5cccc(c45)CC3C(C)(C)N2C1=O (some centres not stated)	i	i	i	i	i
Cc1noc(C)c1CN1C[C@H](Oc2cccnc2)[C@H]2OCCC[C@H]21	i	i	i	i	i
C=C/C(=C/C(=O)C[C@H](C)C[C@@H](C)CC[C@H](O)[C@H](C)C(=O)CC(O)[C@H](C)[C@@H](C)OC(=O)C[C@@H](O)C1=C(C)C(=O)OC1=O)CC (some centres not stated)	54	81	77	90	88
O=C(COc1ccccc1Cl)N1CCN(Cc2ccncc2)CC1	i	i	i	i	i
O=C(Nc1ccccc1)N1CCC2(CC1)C(=O)Nc1c(Oc3ccccc3)cccc12	i	i	i	i	i
COc1c2c(c(O)c3c1C(=O)c1c(cc(O)c(C)c1O)C3=O)-c1c(cc3c(c1O)C(=O)OC3O)CC2 (configuration not stated)	59	75	72	88	94
O=C1CSC(c2ccc3c(c2)OCO3)c2c(n(C3CCCCCC3)[nH]c2=O)N1 (configuration not stated)	33	i	83	i	i
CN1CCN(c2c3c(nc4ncnn24)CCC3)CC1	i	i	i	i	i
CCCc1c(C/C=C(\C)C/C=C/C(C)C)[nH]c(=O)c(C)c1O	i	i	i	i	i
CO[C@H]1[C@H](C)[C@@H]([C@H]2CC[C@H]([C@@H]3CC[C@H]([C@@]4(C)O[C@]5(O[C@H](C[C@@H]6O[C@](O)([C@@H](C)C(=O)O)[C@@H](C)[C@H](O[C@@H]7CC[C@H](OC)[C@@H](C)O7)[C@@]6(C)OC)C[C@@H](OC)[C@H]5C)[C@H](C)[C@H]4OC)O3)O2)O[C@](C)(O)[C@@H]1C	i	i	i	i	i
SMILES	USP30 inh	USP10 block	USP8 inh	USP28 block	USP17 block
CO[C@@H]1C[C@H]2C=C[C@H]3[C@H]4O[C@]2(/C(C)=C/[C@@H](C)[C@@H]([C@H](C)O)OC1=O)[C@@H]3[C@H](O)[C@@H](C)[C@H]4O	i	i	i	i	i
Oc1ccc2ccccc2c1CN1CC=C(c2ccccc2)CC1	i	i	35	i	i
O=C1CSC(c2ccc3c(c2)OCO3)c2c(-c3ccccc3)nn(-c3ccccc3)c2N1 (configuration not stated)	30	i	i	i	i
CCN1C[C@]2(COC)CC[C@H](O)[C@@]34C5C[C@H]6[C@H](OC)C5[C@](O)(C[C@H]6OC)[C@@](O)(C(OC)C23)[C@@H]14 (some centres not stated)	i	i	i	i	i
CC(C)CN1C[C@H]2C[C@H](C(=O)Nc3cccnc3)[C@@H](C1)O2	i	i	i	i	i
COc1ccc(C2SCC(=O)Nc3c2c(=O)[nH]n3C2CCCCCC2)cc1 (configuration not stated)	i	i	i	i	50
COC1=C(C2=C(OC)C(=O)c3cc4c(c(O)c3C2=O)C(=O)OC(C)C4)C(=O)c2c(cc3c(c2O)C(=O)OC(C)C3)C1=O (configuration not stated)	i	i	i	67	70
CCN1CCC2(COCc3c(C)nc(-c4ccccc4)nc32)C1 (configuration not stated)	i	i	i	36	i
O=C1CSC(c2ccc3c(c2)OCO3)c2cnn(C3CCCCC3)c2N1 (configuration not stated)	i	i	i	i	i
COc1cccc2c1N(Cc1ccccc1)C(=O)C21CCN(C(=O)NCCN)CC1	i	i	i	i	i
COc1cc2c(c3oc4cccc(O)c4c(=O)c13)C1C=COC1O2 (configuration not stated)	i	i	i	50	54
CCOc1ccc(C2SCC(=O)Nc3c2c(=O)[nH]n3C2CCCCC2)cc1 (configuration not stated)	35	i	88	i	i
CCCCCCC(=O)CCCCCC/C=C/CC(O)C(O)C(N)(CO)C(=O)O (configuration not stated)	i	i	i	i	i
